Data taken from PMC7862700, “An all-to-all approach to the identification of sequence-specific readers for epigenetic DNA modifications on cytosine”.

What was measured:
Test in all cases: DAPPL (digital affinity profiling via proximity ligation, sequencing); 10 mM Tris-HCl pH 7.5, 50 mM NaCl, 1 mM DTT, 4% glycerol, room temperature, 30 min; GST-TFs on glutathione beads, 16-mer random dsDNA library, 0.1% formaldehyde crosslink after washing; high values mean tight binding
Conditions in all cases: protein: recombinant; tags: N-terminal GST; dsDNA, one strand shown
FLI1 = biological target: T1, FLI1 (Homo sapiens, UniProt Q01543 1-452)
T1 sequence: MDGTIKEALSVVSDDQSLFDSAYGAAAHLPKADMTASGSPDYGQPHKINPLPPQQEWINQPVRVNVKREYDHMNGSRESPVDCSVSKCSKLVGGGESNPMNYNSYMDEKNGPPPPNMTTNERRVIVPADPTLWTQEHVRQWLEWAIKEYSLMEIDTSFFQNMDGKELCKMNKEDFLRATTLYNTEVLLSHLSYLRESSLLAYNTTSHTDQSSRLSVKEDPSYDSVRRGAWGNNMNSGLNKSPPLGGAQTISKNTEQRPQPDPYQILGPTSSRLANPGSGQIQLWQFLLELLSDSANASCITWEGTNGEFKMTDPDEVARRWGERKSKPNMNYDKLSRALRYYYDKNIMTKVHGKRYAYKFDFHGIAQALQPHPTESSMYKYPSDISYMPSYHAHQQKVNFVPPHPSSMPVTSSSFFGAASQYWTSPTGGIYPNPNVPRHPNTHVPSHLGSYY
Procedure, shortened: (§1)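 Binding signal is given per hexamer as its read frequency for a factor divided by its frequency in the tag-only sample. GST-fused human transcription factors were expressed in yeast, captured on glutathione beads, barcoded with DNA and pooled with that sample, then incubated with 200 nmole of a 16-mer random double-stranded DNA library in Tris/NaCl/DTT/glycerol buffer for 30 min at room temperature. The pools were then washed, crosslinked, proximity-ligated, amplified by PCR and sequenced on an Illumina NextSeq500.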

ELK1 = biological target: T2, ELK1 (Homo sapiens, UniProt P19419 1-428)
T2 sequence: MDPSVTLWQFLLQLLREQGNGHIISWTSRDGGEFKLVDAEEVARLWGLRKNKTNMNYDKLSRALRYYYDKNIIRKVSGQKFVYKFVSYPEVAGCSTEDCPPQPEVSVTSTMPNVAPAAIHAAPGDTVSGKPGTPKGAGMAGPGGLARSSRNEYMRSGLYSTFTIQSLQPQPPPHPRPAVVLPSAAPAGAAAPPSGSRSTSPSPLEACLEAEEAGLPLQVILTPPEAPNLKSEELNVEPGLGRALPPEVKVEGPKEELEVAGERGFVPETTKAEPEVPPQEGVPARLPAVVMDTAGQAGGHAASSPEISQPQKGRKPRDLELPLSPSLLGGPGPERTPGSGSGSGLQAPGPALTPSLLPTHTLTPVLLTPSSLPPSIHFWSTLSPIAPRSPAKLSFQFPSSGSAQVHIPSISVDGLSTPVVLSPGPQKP
Procedure, shortened: as §1

GABPA = biological target: T3, GABPA (Homo sapiens, UniProt Q06546 1-454)
T3 sequence: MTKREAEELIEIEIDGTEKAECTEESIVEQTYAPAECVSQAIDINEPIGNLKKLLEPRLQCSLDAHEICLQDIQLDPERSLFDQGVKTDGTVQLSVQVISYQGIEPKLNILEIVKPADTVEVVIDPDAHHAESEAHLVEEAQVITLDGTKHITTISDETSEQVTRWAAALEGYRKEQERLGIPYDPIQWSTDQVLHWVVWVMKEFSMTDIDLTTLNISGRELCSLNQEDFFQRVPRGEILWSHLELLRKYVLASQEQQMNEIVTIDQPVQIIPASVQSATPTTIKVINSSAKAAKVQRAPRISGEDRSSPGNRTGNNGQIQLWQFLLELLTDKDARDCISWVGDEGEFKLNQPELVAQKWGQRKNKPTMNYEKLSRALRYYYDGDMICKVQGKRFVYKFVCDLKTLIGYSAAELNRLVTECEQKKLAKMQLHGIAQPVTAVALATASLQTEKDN
Procedure, shortened: as §1

ERG = biological target: T4, ERG (Homo sapiens, UniProt P11308 1-479)
T4 sequence: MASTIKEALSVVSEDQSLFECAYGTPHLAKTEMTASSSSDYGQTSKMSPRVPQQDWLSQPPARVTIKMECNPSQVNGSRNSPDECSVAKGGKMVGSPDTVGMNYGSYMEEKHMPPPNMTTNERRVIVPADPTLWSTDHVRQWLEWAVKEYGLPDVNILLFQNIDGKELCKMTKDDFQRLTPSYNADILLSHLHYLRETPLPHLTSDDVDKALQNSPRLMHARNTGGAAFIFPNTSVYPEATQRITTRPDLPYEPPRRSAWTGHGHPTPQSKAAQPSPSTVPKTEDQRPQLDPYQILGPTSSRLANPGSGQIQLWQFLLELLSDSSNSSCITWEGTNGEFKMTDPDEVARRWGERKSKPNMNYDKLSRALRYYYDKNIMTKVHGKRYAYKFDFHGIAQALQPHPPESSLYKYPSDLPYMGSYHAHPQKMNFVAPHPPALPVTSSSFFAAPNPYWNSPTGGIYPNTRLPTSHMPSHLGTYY
Procedure, shortened: as §1

ELF1 = ELF1 (Homo sapiens, UniProt P32519 1-619)
Chain of ELF1 (P32519 whole entry): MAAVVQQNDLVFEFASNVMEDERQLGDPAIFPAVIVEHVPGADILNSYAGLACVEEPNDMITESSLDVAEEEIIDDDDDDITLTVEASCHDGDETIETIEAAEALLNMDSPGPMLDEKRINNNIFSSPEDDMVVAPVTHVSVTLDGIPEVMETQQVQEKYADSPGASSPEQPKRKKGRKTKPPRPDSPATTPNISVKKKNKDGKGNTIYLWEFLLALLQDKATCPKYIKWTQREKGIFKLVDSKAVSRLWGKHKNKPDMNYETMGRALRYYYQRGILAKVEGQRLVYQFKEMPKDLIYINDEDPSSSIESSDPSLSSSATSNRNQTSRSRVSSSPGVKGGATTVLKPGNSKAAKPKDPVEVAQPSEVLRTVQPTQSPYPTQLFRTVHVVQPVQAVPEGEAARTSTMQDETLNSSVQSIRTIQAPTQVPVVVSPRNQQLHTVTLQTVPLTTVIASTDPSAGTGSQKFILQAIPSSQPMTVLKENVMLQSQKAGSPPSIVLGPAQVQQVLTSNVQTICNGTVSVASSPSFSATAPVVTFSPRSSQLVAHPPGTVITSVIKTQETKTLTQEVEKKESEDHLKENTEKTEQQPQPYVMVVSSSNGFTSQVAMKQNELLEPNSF
Procedure, shortened: as §1

EHF = biological target: T5, EHF (Homo sapiens, UniProt Q9NZC4 1-300)
T5 sequence: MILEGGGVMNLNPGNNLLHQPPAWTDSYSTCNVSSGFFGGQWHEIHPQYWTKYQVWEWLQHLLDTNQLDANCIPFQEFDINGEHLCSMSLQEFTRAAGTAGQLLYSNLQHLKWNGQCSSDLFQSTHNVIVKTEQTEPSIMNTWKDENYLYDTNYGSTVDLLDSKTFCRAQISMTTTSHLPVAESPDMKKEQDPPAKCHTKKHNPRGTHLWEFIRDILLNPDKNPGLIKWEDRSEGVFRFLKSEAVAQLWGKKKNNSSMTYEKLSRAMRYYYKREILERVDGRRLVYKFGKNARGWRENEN
Procedure, shortened: as §1

SPI1 = SPI1 (Homo sapiens, UniProt P17947 1-270)
Procedure, shortened: as §1

SPIB = SPIB (Homo sapiens, UniProt Q01892 1-262)
Chain of SPIB (Q01892 whole entry): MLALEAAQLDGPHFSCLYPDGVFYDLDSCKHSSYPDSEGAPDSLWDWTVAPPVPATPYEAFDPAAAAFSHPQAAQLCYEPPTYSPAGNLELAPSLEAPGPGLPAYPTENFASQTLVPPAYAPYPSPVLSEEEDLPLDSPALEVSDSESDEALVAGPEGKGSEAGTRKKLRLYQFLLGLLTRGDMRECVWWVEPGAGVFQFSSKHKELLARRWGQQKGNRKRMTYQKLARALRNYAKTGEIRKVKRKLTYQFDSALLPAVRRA
Procedure, shortened: as §1

ELK3 = biological target: T6, ELK3 (Homo sapiens, UniProt P41970 1-407)
T6 sequence: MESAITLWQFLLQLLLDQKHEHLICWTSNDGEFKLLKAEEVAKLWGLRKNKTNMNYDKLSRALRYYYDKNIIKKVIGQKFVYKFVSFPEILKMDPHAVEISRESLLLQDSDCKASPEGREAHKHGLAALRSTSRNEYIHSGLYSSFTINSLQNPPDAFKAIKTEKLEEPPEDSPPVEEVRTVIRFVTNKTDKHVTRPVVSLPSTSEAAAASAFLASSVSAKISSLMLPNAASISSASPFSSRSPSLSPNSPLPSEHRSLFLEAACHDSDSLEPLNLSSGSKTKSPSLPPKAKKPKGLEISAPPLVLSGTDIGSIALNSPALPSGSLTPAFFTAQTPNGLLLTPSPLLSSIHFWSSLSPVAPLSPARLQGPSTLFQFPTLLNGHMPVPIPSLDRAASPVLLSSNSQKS
Procedure, shortened: as §1

FEV = biological target: T7, FEV (Homo sapiens, UniProt Q99581 1-238)
T7 sequence: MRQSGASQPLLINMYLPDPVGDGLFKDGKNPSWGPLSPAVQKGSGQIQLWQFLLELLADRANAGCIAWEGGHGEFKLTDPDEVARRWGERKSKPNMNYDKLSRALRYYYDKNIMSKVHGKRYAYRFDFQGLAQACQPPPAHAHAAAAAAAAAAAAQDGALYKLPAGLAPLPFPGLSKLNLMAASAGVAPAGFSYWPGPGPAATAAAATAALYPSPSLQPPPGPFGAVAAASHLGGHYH
Procedure, shortened: as §1

ETV5 = ETV5 (Homo sapiens, UniProt P41161 1-510)
Chain of ETV5 (P41161 whole entry): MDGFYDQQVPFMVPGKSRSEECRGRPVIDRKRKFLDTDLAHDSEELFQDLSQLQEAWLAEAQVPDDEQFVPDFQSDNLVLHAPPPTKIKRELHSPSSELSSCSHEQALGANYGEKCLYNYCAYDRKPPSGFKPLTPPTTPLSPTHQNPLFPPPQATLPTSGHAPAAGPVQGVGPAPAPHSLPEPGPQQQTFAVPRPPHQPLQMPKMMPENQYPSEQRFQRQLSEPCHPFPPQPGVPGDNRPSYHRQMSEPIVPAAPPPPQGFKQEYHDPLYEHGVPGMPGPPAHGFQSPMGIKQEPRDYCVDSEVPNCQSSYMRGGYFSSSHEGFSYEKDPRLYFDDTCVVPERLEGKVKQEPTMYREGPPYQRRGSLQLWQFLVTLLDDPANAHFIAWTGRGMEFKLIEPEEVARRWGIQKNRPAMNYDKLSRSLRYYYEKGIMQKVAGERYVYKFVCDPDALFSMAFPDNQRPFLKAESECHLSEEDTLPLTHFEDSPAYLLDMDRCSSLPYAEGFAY
Procedure, shortened: as §1

SPIC = biological target: T8, SPIC (Homo sapiens, UniProt Q8N5J4 1-248)
T8 sequence: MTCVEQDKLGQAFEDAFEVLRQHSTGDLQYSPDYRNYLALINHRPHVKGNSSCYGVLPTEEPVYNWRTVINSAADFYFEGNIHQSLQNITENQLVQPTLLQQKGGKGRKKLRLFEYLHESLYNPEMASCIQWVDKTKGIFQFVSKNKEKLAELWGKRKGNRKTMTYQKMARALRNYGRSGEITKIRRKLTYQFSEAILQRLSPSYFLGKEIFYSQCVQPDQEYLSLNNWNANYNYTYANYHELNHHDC
Procedure, shortened: as §1

ELF4 = ELF4 (Homo sapiens, UniProt Q99607 1-663)
Chain of ELF4 (Q99607 whole entry): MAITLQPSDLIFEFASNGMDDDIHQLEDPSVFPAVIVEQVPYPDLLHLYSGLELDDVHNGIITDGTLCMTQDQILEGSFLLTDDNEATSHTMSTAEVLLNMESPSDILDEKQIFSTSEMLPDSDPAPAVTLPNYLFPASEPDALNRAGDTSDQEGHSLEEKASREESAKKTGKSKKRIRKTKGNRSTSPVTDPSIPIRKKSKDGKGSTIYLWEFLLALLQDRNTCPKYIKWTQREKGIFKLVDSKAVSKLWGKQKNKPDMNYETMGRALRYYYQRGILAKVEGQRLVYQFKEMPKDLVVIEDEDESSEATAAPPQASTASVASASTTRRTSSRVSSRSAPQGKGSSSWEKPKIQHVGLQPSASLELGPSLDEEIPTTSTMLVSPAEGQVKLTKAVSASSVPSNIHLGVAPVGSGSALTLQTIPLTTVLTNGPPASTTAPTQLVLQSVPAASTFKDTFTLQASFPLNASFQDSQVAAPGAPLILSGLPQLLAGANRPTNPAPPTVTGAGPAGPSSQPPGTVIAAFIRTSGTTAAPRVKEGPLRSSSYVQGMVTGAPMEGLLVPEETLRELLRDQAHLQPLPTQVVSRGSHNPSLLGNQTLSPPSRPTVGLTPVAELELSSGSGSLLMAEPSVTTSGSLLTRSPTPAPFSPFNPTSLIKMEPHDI
Procedure, shortened: as §1

ELK4 = biological target: T9, ELK4 (Homo sapiens, UniProt P28324-2 1-405)
T9 sequence: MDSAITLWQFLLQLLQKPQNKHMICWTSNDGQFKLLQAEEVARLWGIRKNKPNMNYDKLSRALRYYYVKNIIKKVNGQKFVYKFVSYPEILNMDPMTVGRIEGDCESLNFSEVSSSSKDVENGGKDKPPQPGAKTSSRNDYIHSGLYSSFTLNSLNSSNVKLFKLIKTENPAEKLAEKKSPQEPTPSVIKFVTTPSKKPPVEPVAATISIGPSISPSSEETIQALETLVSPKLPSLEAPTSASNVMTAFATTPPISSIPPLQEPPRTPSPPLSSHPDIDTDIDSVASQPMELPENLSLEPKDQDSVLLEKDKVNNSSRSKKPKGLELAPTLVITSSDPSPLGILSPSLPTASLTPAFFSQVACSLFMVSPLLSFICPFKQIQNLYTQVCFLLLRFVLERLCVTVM
Procedure, shortened: as §1

ETV2 = biological target: T10, ETV2 (Homo sapiens, UniProt O00321 1-342)
T10 sequence: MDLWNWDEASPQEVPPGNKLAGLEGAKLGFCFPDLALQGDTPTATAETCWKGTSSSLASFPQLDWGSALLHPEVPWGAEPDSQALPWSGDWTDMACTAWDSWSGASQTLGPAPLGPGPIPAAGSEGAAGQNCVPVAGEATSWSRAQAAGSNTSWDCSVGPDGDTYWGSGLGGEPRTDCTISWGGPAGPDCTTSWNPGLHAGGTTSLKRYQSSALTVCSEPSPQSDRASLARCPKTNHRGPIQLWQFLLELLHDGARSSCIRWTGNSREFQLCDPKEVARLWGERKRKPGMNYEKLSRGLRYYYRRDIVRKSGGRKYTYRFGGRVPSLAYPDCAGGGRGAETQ
Procedure, shortened: as §1

ELF3 = biological target: T11, ELF3 (Homo sapiens, UniProt P78545 1-371)
T11 sequence: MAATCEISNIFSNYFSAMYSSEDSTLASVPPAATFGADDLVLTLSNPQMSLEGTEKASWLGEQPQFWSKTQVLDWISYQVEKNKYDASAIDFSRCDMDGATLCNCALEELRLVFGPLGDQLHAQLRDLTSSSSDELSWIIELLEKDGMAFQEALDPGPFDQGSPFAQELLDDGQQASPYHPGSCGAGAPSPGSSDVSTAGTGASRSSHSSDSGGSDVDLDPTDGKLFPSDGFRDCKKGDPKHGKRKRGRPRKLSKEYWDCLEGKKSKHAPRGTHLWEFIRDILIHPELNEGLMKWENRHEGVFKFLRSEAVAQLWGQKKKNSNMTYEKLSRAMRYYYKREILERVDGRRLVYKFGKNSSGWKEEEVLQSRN
Procedure, shortened: as §1

ETV1 = ETV1 (Homo sapiens, UniProt P50549 1-477)
Chain of ETV1 (P50549 whole entry): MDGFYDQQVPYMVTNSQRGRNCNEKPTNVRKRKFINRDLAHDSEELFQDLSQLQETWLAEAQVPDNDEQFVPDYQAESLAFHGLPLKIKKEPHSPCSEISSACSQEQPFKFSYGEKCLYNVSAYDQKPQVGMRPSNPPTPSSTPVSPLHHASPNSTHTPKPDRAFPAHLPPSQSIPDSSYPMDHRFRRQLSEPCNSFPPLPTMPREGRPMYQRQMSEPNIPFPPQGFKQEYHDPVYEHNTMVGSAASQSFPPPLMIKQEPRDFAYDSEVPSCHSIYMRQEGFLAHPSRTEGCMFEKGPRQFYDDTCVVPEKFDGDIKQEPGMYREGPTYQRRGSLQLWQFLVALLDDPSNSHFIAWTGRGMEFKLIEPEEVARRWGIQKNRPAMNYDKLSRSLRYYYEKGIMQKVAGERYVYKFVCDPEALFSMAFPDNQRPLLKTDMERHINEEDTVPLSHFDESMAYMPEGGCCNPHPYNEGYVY
Procedure, shortened: as §1

## ACCGGA
FLI1
  binding signal: 2.87 fold enrichment (6-mer frequency, TF over GST control)
ELK1
  binding signal: 3.55 fold enrichment (6-mer frequency, TF over GST control)
GABPA
  binding signal: 2.66 fold enrichment (6-mer frequency, TF over GST control)
ERG
  binding signal: 3.94 fold enrichment (6-mer frequency, TF over GST control)
ELF1
  binding signal: 2.87 fold enrichment (6-mer frequency, TF over GST control)
EHF
  binding signal: 3.2 fold enrichment (6-mer frequency, TF over GST control)
SPI1
  binding signal: 3.17 fold enrichment (6-mer frequency, TF over GST control)
SPIB
  binding signal: 3.16 fold enrichment (6-mer frequency, TF over GST control)
ELK3
  binding signal: 3.55 fold enrichment (6-mer frequency, TF over GST control)
FEV
  binding signal: 6.19 fold enrichment (6-mer frequency, TF over GST control)
ETV5
  binding signal: 3.33 fold enrichment (6-mer frequency, TF over GST control)
SPIC
  binding signal: 2.63 fold enrichment (6-mer frequency, TF over GST control)
ELF4
  binding signal: 2.78 fold enrichment (6-mer frequency, TF over GST control)
ELK4
  binding signal: 2.4 fold enrichment (6-mer frequency, TF over GST control)
ETV2
  binding signal: 3.02 fold enrichment (6-mer frequency, TF over GST control)
ELF3
  binding signal: 3.15 fold enrichment (6-mer frequency, TF over GST control)
ETV1
  binding signal: 3.45 fold enrichment (6-mer frequency, TF over GST control)
